The nature of assay [1]: ATG_CRE_CIS: Attagene CIS-FACTORIAL HepG2 Assay for human cAMP Responsive Element (CRE) binding protein 3 (AID 2282926). The note with it: HepG2 CRE cis-reporter, Attagene multiplexed mRNA; actives raise or lower the signal. The method in brief: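 Human liver HepG2, transient MRTU transfection, 24 h compound exposure. Total RNA → oligo(dT) RT → PCR → 6-FAM primer extension → HpaI cut → CE. Activity called both directions vs DMSO.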

Assay [2] has as its target CCAAT/enhancer-binding protein beta (Homo sapiens) (UniProt P17676). Description: ATG_C_EBP_CIS: Attagene CIS-FACTORIAL HepG2 Assay for human CCAAT/Enhancer Binding Protein (C/EBP) beta (AID 2282927). The note with it: HepG2 Attagene cis-factorial transcription factor reporter; actives raise or lower the signal. An outline of the steps: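 Endogenous C/EBPb-driven reporter transcripts measured in transfected human HepG2 cells at 24 h via RT-PCR and capillary electrophoresis of labelled fragments. Activity fitted in both directions relative to DMSO baseline.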

The nature of assay [3]: ATG_DR4_LXR_CIS: Attagene CIS-FACTORIAL HepG2 Assay for human Liver X Receptor (LXR), DR4 submotif (AID 2282929). The settings on record: HepG2 Attagene DR4 cis-reporter, mRNA transcription; actives raise or lower the signal. An outline of the steps: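 Measures endogenous transcription factor activity via a DR4-driven reporter transcript in human HepG2 cells. Compounds incubated 24 h; mRNA quantified by RT-PCR and capillary electrophoresis, analysed as gain or loss of signal versus DMSO.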

The nature of assay [4]: ATG_AP_2_CIS: Attagene CIS-FACTORIAL HepG2 Assay for human Activator Protein 2 (AP-2) (AID 2282932). The note with it: HepG2 AP-2 cis-reporter, Attagene transcription factor profiling; actives raise or lower the signal. An outline of the steps:
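HepG2, transient MRTU transfection, cis-regulated reporters; 24 h compound exposure; RNA isolated, RT-PCR, 6-FAM labelling, HpaI digest, CE fluorescence. DMSO = negative control/baseline, bidirectional fit.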

The nature of assay [5]: ATG_BRE_CIS: Attagene CIS-FACTORIAL HepG2 Assay for human Bone Morphogenetic Protein (BMP) Response Element (BRE) (AID 2282933). The settings on record: HepG2 BMP response element reporter, Attagene transcription factor profiling; actives raise or lower the signal. An outline of the steps: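 Read-out: reporter mRNA induction quantified by RT-PCR and capillary electrophoresis after 24 h chemical exposure of transfected HepG2 cells. Endogenous factor activity on the BMP response element; gain or loss fitted against DMSO baseline.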

Assay [6] has as its target Transcription factor E2F1 (Homo sapiens) (UniProt Q01094). In words: ATG_E2F_CIS: Attagene CIS-FACTORIAL HepG2 Assay for human E2F Transcription Factor 1 (AID 2282935). The note with it: HepG2 Attagene cis-reporter, E2F reporter RNA transcripts; actives raise or lower the signal. An outline of the steps: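 Cis-element reporter mRNA induction in transiently transfected HepG2, 24 h exposure. Activity fitted in both directions relative to DMSO negative control.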

The nature of assay [7]: ATG_EGR_CIS: Attagene CIS-FACTORIAL HepG2 Assay for human Early Growth Response 1 (EGR1) (AID 2282938). The note with it: HepG2 Attagene CIS-FACTORIAL EGR reporter mRNA; actives raise or lower the signal. The method in brief:
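Cell-based multiplex transcription assay: HepG2 carrying transfected cis-element reporter units, 24 h chemical treatment. Fluorescence from capillary electrophoresis of RT-PCR products gives mRNA levels; fitting is bidirectional relative to DMSO.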

A short description of assay [8]: ATG_M_19_CIS: Attagene CIS-FACTORIAL HepG2 Assay for M19 Transcription Factor (Internal Marker) (AID 2282939). The note with it: HepG2 Attagene CIS-FACTORIAL M19 internal marker reporter; actives raise or lower the signal. The method in brief: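 Readout: fluorescent reporter-transcript fragments by capillary electrophoresis after RT-PCR. Human HepG2 liver cells carried transfected MRTU constructs reporting endogenous transcription-factor activity; exposure 24 h. Gain or loss of signal fitted relative to DMSO.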

A short description of assay [9]: ATG_Ets_CIS: Attagene CIS-FACTORIAL HepG2 Assay for human Erythroblast Transformation Specific (ETS) (AID 2282941). The note with it: HepG2 ETS cis-reporter transcription, actives raise or lower the signal. The method in brief: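 Human HepG2 hepatoma cells were transiently transfected with promoter-driven reporter constructs and treated for 24 hours. Reporter transcripts were quantified by RT-PCR with fluorescent primer extension; bidirectional curve fitting used DMSO as reference.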

Assay [10] deals with Hepatocyte nuclear factor 3-beta (Homo sapiens) (UniProt Q9Y261). Description: ATG_FoxA2_CIS: Attagene CIS-FACTORIAL HepG2 Assay for human Forkhead box A2 (FOXA2) (AID 2282942). The settings on record: HepG2 cis-reporter transcription factor activity, 24 h; actives raise or lower the signal. The method in brief: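 In transiently transfected human HepG2 cells, promoter-driven reporter mRNA levels after 24 h chemical exposure are determined via RT-PCR with capillary electrophoresis. DMSO serves as baseline for bidirectional fitting.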

The nature of assay [11]: ATG_FoxO_CIS: Attagene CIS-FACTORIAL HepG2 Assay for human Forkhead box O (FoxO) (AID 2282943). The note with it: HepG2 Attagene cis-reporter, FoxO element, mRNA; actives raise or lower the signal. The method in brief:
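Endogenous transcription factor activity read from multiplexed cis-promoter reporter transcripts in transiently transfected HepG2, 24 h after dosing. Reporter RNA measured via RT-PCR plus capillary electrophoresis of FAM-labeled products; gain or loss relative to DMSO.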

The nature of assay [12]: ATG_GATA_CIS: Attagene CIS-FACTORIAL HepG2 Assay for human GATA Binding Protein (AID 2282944). The settings on record: HepG2 GATA cis-element reporter, Attagene multiplex mRNA; actives raise or lower the signal. The method in brief: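 Read-out: fluorescent reporter mRNA fragments resolved by capillary electrophoresis after RT-PCR. Human liver HepG2 cells carried transiently transfected cis-regulated reporter constructs; chemicals incubated 24 h; gain or loss of signal fitted relative to DMSO.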

A short description of assay [13]: ATG_GLI_CIS: Attagene CIS-FACTORIAL HepG2 Assay for human Zinc Finger Protein GLI1 (AID 2282945). The settings on record: HepG2, Attagene cis-factorial reporter mRNA, GLI element; actives raise or lower the signal. The method in brief: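 Bidirectional curve fits relative to DMSO, using reporter mRNA levels from RT-PCR plus capillary electrophoresis. Cells were HepG2 transiently carrying cis-regulated reporter constructs, harvested 24 h after dosing.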

A short description of assay [14]: ATG_M_06_CIS: Attagene CIS-FACTORIAL HepG2 Assay for M06 Transcription Factor (Internal Marker) (AID 2282950). The note with it: HepG2 Attagene CIS-FACTORIAL M06 internal marker reporter; actives raise or lower the signal. An outline of the steps:
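Terse: HepG2, transient MRTU transfection (FuGene 6), 24 h dosing; total RNA, oligo(dT) RT, PCR, FAM label, HpaI cut, capillary electrophoresis; bidirectional fit vs DMSO baseline; background-control endpoint.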

Assay [15] in a line: ATG_MRE_CIS: Attagene CIS-FACTORIAL HepG2 Assay for human Metal Responsive Element (MRE) (AID 2282954). The settings on record: HepG2 MRE cis-reporter transcription, Attagene multiplex; actives raise or lower the signal. An outline of the steps:
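Transient MRTU transfection of HepG2 (FuGene 6); 24 h dosing; total RNA → oligo(dT) RT, PCR, 6-FAM primer extension, HpaI cut, CE. Bidirectional fit vs DMSO.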

The target in assay [16] is Paired box protein Pax-6 (Homo sapiens) (UniProt P26367). In words: ATG_Pax6_CIS: Attagene CIS-FACTORIAL HepG2 Assay for human Paired Box 6 (PAX6) (AID 2282956). The note with it: HepG2 CIS-FACTORIAL PAX6 reporter transcription, RNA readout; actives raise or lower the signal. An outline of the steps: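 Multiplexed cis-reporter HepG2 system; 24 h treatment; reporter mRNA read by RT-PCR/CE fluorescence; bidirectional fit vs DMSO.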

Assay [17] is described as follows: ATG_PXRE_CIS: Attagene CIS-FACTORIAL HepG2 Assay for human Pregnane X Receptor Element (PXRE) (AID 2282957). The settings on record: HepG2 Attagene CIS-FACTORIAL PXRE reporter, mRNA; actives raise or lower the signal. An outline of the steps: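 Transfect HepG2 with MRTUs (cis promoter elements); dose chemical, incubate 24 h; isolate RNA, RT with oligo(dT), PCR, 6-FAM label, HpaI cut, CE. Gain/loss fit vs DMSO.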

Assay [18] is described as follows: ATG_Sox_CIS: Attagene CIS-FACTORIAL HepG2 Assay for human SRY-box transcription factor (SOX) (AID 2282960). The settings on record: HepG2 Attagene cis-factorial SOX reporter, mRNA; actives raise or lower the signal. An outline of the steps: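 After 24 h of chemical treatment, transfected HepG2 reporter cells are lysed for total RNA. Transcript levels come from RT-PCR with labelled primer extension and capillary electrophoresis, analysed bidirectionally versus DMSO.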

For assay [19], the target named is Transcription factor Sp1 (Homo sapiens) (UniProt P08047). In words: ATG_Sp1_CIS: Attagene CIS-FACTORIAL HepG2 Assay for human Specificity Protein 1 (Sp1) (AID 2282961). The note with it: HepG2 Sp1 cis-reporter transcription, actives raise or lower the signal. An outline of the steps:
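Sp1-driven reporter mRNA, read as capillary electrophoresis fluorescence after RT-PCR, in transiently transfected HepG2 cells dosed for 24 h; signal change in either direction relative to DMSO.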

Assay [20] in a line: ATG_SREBP_CIS: Attagene CIS-FACTORIAL HepG2 Assay for human Sterol Regulatory Element Binding (SREBP) (AID 2282962). The settings on record: HepG2 Attagene cis-factorial SREBP reporter, mRNA; actives raise or lower the signal. The method in brief:
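mRNA induction of transfected cis-promoter reporters in HepG2 cells, 24 h post-dose. Detection: RT-PCR with 6-FAM-labelled products, HpaI digest, capillary electrophoresis. DMSO served as negative control and baseline.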

SMILES strings stand for the structures. Calls of active or inactive are those of the source. Rule for the calls: active = hit-call score of the fitted dose curve at least 0.9, where 1 is the maximum; inactive = score below 0.9.

CCAAT/enhancer-binding protein beta (Homo sapiens), sequence (P17676 whole entry, looked up, the tested form may be a part): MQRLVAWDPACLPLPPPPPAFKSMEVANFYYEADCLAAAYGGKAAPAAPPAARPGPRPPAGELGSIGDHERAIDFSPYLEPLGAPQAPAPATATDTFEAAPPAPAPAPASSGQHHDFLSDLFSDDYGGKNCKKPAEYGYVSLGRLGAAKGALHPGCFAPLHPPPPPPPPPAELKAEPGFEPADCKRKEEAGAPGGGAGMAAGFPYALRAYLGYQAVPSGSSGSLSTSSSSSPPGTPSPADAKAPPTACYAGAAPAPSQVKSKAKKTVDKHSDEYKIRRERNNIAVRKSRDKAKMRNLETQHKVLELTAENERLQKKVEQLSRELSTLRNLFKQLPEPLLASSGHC
Paired box protein Pax-6 (Homo sapiens), sequence (P26367 whole entry, looked up): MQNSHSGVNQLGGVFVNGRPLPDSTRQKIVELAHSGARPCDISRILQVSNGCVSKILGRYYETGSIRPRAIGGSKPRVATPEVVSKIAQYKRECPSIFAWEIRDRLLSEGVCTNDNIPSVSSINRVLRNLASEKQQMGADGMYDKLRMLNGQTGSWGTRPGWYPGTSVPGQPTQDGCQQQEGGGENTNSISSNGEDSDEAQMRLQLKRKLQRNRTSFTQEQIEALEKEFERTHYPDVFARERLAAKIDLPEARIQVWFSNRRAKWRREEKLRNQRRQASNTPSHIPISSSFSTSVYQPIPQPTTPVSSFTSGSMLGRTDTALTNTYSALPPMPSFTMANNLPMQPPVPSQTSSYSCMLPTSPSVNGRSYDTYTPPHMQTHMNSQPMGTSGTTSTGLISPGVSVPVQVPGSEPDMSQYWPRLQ
Transcription factor Sp1 (Homo sapiens), sequence (P08047 whole entry, looked up): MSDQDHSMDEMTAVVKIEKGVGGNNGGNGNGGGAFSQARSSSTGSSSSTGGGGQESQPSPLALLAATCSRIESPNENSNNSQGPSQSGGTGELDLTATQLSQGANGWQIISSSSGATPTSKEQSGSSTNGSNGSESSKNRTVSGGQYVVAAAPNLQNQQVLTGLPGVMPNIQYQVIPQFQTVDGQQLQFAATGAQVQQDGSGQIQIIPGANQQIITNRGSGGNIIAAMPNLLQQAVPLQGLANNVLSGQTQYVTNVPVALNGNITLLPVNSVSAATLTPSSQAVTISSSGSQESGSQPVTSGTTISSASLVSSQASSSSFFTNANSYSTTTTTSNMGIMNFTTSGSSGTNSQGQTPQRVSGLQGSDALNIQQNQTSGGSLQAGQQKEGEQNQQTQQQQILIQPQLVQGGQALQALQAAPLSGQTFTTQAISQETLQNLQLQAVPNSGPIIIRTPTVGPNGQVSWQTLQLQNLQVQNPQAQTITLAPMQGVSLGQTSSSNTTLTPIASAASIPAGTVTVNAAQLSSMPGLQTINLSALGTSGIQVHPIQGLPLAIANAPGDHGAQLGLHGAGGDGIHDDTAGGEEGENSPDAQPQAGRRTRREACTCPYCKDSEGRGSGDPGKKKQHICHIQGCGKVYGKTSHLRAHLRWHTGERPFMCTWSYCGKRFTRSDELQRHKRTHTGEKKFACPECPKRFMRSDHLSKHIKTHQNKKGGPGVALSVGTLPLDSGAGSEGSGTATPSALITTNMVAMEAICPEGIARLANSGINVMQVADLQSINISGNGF
Transcription factor E2F1 (Homo sapiens), sequence (Q01094 whole entry, looked up): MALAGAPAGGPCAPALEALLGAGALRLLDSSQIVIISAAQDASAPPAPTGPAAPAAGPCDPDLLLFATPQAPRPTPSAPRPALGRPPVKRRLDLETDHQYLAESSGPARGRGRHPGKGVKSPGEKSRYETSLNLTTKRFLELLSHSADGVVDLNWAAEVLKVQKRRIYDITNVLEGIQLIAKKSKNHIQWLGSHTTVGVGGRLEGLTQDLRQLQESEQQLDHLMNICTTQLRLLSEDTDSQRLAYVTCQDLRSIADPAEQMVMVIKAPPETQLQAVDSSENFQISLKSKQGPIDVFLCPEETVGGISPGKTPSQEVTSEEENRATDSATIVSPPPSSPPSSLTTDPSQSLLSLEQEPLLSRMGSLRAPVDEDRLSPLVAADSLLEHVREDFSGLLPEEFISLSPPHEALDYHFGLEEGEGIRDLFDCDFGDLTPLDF
Hepatocyte nuclear factor 3-beta (Homo sapiens), sequence (Q9Y261 whole entry, looked up): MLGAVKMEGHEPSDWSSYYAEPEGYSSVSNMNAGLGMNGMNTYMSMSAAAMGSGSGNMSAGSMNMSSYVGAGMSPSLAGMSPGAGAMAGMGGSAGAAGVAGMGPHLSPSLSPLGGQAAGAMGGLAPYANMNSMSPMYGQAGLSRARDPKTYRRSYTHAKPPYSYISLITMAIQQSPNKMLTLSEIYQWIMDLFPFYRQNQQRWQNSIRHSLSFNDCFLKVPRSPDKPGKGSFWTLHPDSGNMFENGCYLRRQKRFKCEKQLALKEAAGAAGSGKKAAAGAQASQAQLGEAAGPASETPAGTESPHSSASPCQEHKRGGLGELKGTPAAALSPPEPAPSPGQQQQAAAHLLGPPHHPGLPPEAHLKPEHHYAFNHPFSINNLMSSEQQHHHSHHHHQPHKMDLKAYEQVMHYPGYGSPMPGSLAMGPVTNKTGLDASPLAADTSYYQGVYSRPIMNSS

In the case of `O=P1(NCCCl)OCCCN1CCCl` (stereo not given), the result in [1], in assay [2], in assay [3], in assay [4], in assay [5] and in assay [6] was inactive. Also, the result in assay [7], in [8], in assay [9], in [10], in assay [11] and in [12] was inactive. The call in assay [13], in [14], in assay [15], in assay [16], in assay [18] and in assay [19] was inactive. Further, the outcome in assay [20] was inactive. Moreover, the AC50 in [17] is 50.2 µM (active).
On to `CC(C)(c1cc(Cl)c(O)c(Cl)c1)c1cc(Cl)c(O)c(Cl)c1`, for which the outcome in [1], in assay [2], in [4], in [5], in [6] and in assay [8] was inactive. Further, the result in [9], in assay [10], in [11], in [12], in [14] and in assay [17] was inactive. Also, the result in [18], in assay [19] and in [20] was inactive. Also, the AC50 in [3] was 33.4 µM (active); in assay [7], 52.8 µM (active); in assay [13], 60.7 µM (active); in assay [15], 58.4 µM (active); in [16] it was 52.3 µM (active).
`N#Cc1cccc(C#N)c1`: the compound was called inactive in [1], in assay [2], in assay [3], in [4], in assay [5] and in [6]. The compound was called inactive in assay [7], in [8], in [9], in [10], in assay [11] and in assay [12]. Besides, the compound was classed as inactive in [13], in assay [14], in assay [15], in [16], in assay [17] and in assay [18]. Moreover, the compound was called inactive in [19] and in assay [20].
As for `CCC[N+](=O)[O-]`, the call in assay [1], in assay [2], in [3], in assay [4], in assay [5] and in assay [6] was inactive. The outcome in [7], in [8], in assay [9], in assay [10], in assay [11] and in [12] was inactive. The compound was called inactive in assay [13], in [14], in assay [15], in assay [16], in [17] and in assay [18]. For the same compound, the outcome in assay [19] and in assay [20] was inactive.
Take `Cc1ccccc1CCl`: the compound was classed as inactive in assay [1], in [2], in [3], in assay [4], in assay [5] and in [6]. Moreover, the compound was called inactive in [7], in assay [8], in [9], in assay [10], in [11] and in assay [12]. Further, the outcome in [13], in assay [14], in [15], in assay [16], in assay [17] and in [18] was inactive. The outcome in [19] and in assay [20] was inactive.
Regarding `CC(C)(Cl)Cl`, the result in assay [1], in [2], in assay [3], in [4], in assay [5] and in [6] was inactive. Also, the outcome in [7], in [8], in assay [9], in [10], in assay [11] and in [12] was inactive. Moreover, the result in assay [13], in [14], in [15], in assay [16], in [17] and in assay [18] was inactive. Moreover, the compound was called inactive in assay [19] and in assay [20].
With `CC(C)CCCCCCCOP(=O)(Oc1ccccc1)Oc1ccccc1`, the outcome in assay [1], in assay [2], in assay [4], in [5], in assay [6] and in assay [7] was inactive. Besides, the compound was classed as inactive in assay [8], in [9], in assay [10], in [11], in assay [12] and in [13]. The result in assay [14], in [15], in assay [16], in assay [18] and in assay [19] was inactive. Moreover, the AC50 in [3] was 21.6 µM (active); in [17], 0.408 µM (active); in [20], 27.2 µM (active).

(Values after PubChem BioAssay (EPA / NIEHS).)
